Molecular target: SYT2
Experiment: pooled miR-30 sensor sort-seq; sequence = guide strand
Settings: shRNA
Further: reference of the scale not given here.

In order of rising sensor-assay potency score (higher = more potent):
1. TACCTGGACTTTCTGAATCTGC  -0.968
2. TTGGCCAGCATGTCGGACCAGT  -0.931
3. TTTCTGAATCTGCTCGAAGGGG  -0.751
4. TTGACATAAGGGTCTGAGGTGC  -0.653
5. TTTATCTCATTGAATAACTTCT  -0.172
6. TCTCATTGAATAACTTCTCCTT  -0.0548
7. TTCTGAATCTGCTCGAAGGGGA  0.015
8. TTGAATAACTTCTCCTTCAGTT  0.105
9. TATTTCTTCTTCTTGTCAGGAA  0.447
10. TTTGGTCTCATATTTCTTCTTC  0.677
11. TTTGGCAAACATGTCCTCCTGA  0.92

Molecular target: SYTL1
Experiment: as above
Settings: shRNA

In order of falling sensor-assay potency score (higher = more potent):
1. TTGAACACAGGGCTGAGGCTGC  0.21
2. TTGTACGTAAGTGTCCAGGGAT  0.203
3. TTGACGTAGGGGTCCGAGCGGC  -0.281
4. TGAGGTCCAACAGTCCTTCAGT  -0.459
5. TTCCTGCGCATAGACGCTCGGA  -0.515
6. TTCACCGCCGTCTTGCGCTTGC  -0.681
7. TTTCACAGCAGCCTCAGCCTCC  -0.778
8. TCGCACAACCCTTGTACGCTGG  -0.836
9. TTCTTCACCGCCGTCTTGCGCT  -1.02
10. TTCTCTTTCACAGCAGCCTCAG  -1.16
11. TTATCCGGGAGGAGGTAGCTTT  -1.36
12. TAGACGCTCGGACAAGGTCAGA  -1.39

Molecular target: SYTL4
Experiment: as above
Settings: shRNA

In order of rising sensor-assay potency score (higher = more potent):
1. AACACTGAGAATCAAATCCTTT  -1.16
2. TTCTTTAGTCGCCTAATCCTTT  -1.13
3. TAATCCTTTTCTCATCTGCTTT  -1.12
4. TTTCTTCAACTCTATTTCCTTG  -0.969
5. TAGTGGATTAACAGTGTCCCGC  -0.966
6. TTTGGGAGCAGACATCTTCTTC  -0.722
7. TTAGTGTACTCTGAAGGCCTGA  -0.464
8. TTTCATGTACCACATCTTCTGG  -0.423
9. TTATCCAGAGAGTCTCTCCTGG  -0.0866
10. TTCATGTACCACATCTTCTGGG  0.0201
11. TTCAACTCTATTTCCTTGGCGC  0.409
12. TCATGTACCACATCTTCTGGGC  0.653

Molecular target: TAAR8
Experiment: as above
Settings: shRNA

In order of rising sensor-assay potency score (higher = more potent):
1. TTAGCTATAAGAAAAATCTTAC  -0.74
2. AAATCTATCAACACCCAGCCTT  -0.587
3. TTTAGCTATAAGAAAAATCTTA  -0.583
4. TATAAGAAAAATCTTACTGTAA  -0.203
5. TCAGTAACCACAATGTACCTGT  0.327

From the OligoGym collection
